IL-1B inflam inh: blocks inflammasome-driven IL-1 beta release. THP-1 LPS/ATP IL-1B secretion, AlphaLISA, 16 h; stronger effect = lower value. activity change, % at 57.5 µM. 360,000 compounds, 4.7% hits; in the data active = activity change below about -50%; inconclusive = mostly about -30% to -49%
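THP-1 cells pretreated 1 hr with compounds (up to 57.5 uM final), then stimulated with LPS (250 ng/mL final) plus ATP (1.25 mM final); secreted IL-1B measured by AlphaLISA after 16 hr, decreased signal indicating inhibition.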
12-LOX inh: blocks human arachidonate 12S-lipoxygenase | P18054 | purified 12hLO, xylenol orange hydroperoxide absorbance | Potency, µM (top dose mostly 108 µM), most hits filed as inhibitors | 580,000 compounds, 1.1% hits | AID 1671190
Target sequence (P18054 whole entry, looked up): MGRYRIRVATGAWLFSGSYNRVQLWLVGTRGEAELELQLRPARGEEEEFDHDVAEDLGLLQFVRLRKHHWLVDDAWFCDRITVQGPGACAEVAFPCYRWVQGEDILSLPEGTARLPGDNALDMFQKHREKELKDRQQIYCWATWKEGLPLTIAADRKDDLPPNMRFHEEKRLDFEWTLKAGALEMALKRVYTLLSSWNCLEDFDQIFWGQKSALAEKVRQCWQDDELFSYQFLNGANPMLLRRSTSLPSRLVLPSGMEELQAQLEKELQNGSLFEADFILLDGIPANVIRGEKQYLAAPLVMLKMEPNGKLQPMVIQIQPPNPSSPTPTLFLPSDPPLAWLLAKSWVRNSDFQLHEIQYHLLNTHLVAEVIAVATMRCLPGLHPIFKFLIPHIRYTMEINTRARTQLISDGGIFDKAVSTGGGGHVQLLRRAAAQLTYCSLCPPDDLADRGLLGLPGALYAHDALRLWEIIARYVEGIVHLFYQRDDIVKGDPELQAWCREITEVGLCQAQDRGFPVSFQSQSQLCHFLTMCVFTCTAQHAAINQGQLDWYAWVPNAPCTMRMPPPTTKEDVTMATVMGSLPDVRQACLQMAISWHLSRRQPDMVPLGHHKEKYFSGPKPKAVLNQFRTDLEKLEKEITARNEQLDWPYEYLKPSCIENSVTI
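Hydroperoxide product was detected by ferrous iron/xylenol orange as the 573 to 405 nm absorbance ratio. Arachidonic acid at 40 uM (final) was turned over for 30 min at room temperature by 150 nM human 12hLO, pH 7.0 Hepes buffer, after 15 min compound preincubation.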
DT40 TDP1 no CPT: qHTS for Inhibitors of human tyrosyl-DNA phosphodiesterase 1 (TDP1): qHTS in cells in absence of CPT | DT40 Tdp1-/- hTDP1 cells, no CPT, ATP luminescence, 48 h | Potency, µM (titrated, usually from 46.2 µM), most hits filed as inhibitors | 420,000 compounds, 15% hits; note: nearly all actives have a fitted effect of over 55% in size
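Compound effects on proliferation are scored in DT40 Tdp1-/-;hTDP1 cells in the absence of CPT. ATP levels (CellTiter-Glo luminescence) are recorded after a ≥48 hr, 37 °C incubation.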
HT1080 IDH1KD tx: kills HT-1080 cells with IDH1 knockdown; HT-1080 IDH1 knockdown viability, ATP luminescence, 48 h; Potency, µM (titrated, usually from 46.1 µM), usual class: cytotoxic; 360,000 compounds, 2% hits; AID 686971
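IDH1KD HT-1080 cells, 750/well, RPMI + 5% FBS; compound pinned after 2 h settling; 48 h, 37 °C; CellTiter-Glo luminescence; % activity normalised to DMSO and no-cell wells; curves fitted, classed by r2 and efficacy.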
DT40 TDP1 CPT: growth inhibition of DT40 Tdp1-/-;hTDP1 cells with camptothecin (screen for TDP1 inhibitors); 420,000 compounds, 12% hits; chicken DT40 Tdp1-/-;hTDP1 cells + 20 nM CPT, ATP luminescence, 48 h; AID 686979; Potency, µM (top dose mostly 46.2 µM), actives largely listed as inhibitors; note: nearly all actives have a fitted effect of over 55% in size
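Chicken DT40 Tdp1-/- cells stably complemented with human TDP1 were seeded at 400 cells/well in medium containing 20 nM camptothecin, exposed to pin-transferred compounds, and grown at 37 °C for at least 48 hr. Viability was read as ATP luminescence.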
HT1080-NT tox: kills 2HG-producing HT-1080-NT fibrosarcoma cells | 360,000 compounds, 1.6% hits | HT-1080-NT fibrosarcoma viability, CellTiter-Glo ATP luminescence, 48 h | AID 686970 | Potency, µM (doses to about 46.1 µM), usual class: cytotoxic;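 note: NT is the 2HG producing partner of a matched IDH1 knockdown line; nearly all actives have a fitted effect of over 55% in size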
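HT-1080-NT fibrosarcoma cells (2HG-overproducing), 750 cells/well in RPMI with 5% FBS, dosed after 2 h and incubated 48 h at 37C. CellTiter-Glo luminescence normalized to DMSO and no-cell wells; concentration-response curves fitted and classed.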
A number is an active result; – = inactive; ? = inconclusive; · = no result shown; ! = a repeat was not active; [ ] = another dose, or the depositor's remark. Shown is part of a subset that was picked to be rich in hits. Unless noted, calls come from the whole dose curve; as a rule, active = well fitted curve in the direction sought with a large enough effect; inconclusive = small, poorly fitted or top-dose-only effect, or another doubt; inactive = no such curve, though single readings can be large; an effect the other way counts as inactive or inconclusive.

SMILES	IL-1B inflam inh	12-LOX inh	DT40 TDP1 no CPT	HT1080 IDH1KD tx	DT40 TDP1 CPT	HT1080-NT tox
CC(=O)N1CC2(Cc3ccccc31)CN([S+](=O)([O-])c1c(C)noc1C)C2	·	–	·	·	·	·
COCc1c(C(=O)N2CCN(CCOc3ccccc3)CC2)oc2ccccc12	–	–	?	–	?	–[9.24 µM]
O=C(NC1CCCCC1)N1CCc2ccccc2C1	-78.7	–	–	–	–	–
COc1ccc(NC(=O)C2CCN(Cc3cnn(-c4ccccc4)c3-n3cccc3)CC2)cc1OC	?	–	?	–	?	–
O=C1N/C(=N/S(=O)(=O)c2ccccc2)S/C1=C/c1cccnc1	–	?	?	–	?	?
Cc1ccccc1Nc1nn2c(=O)c3ccc(C(=O)NCc4cccs4)cc3nc2s1	·	–	13µM	·	16.4µM	·
Cc1ccc(NC=C(S(=O)(=O)c2ccccc2)S(=O)(=O)c2ccccc2)cc1	–	–	?	–	–	–
Cc1cccc(NC(=O)CSc2nc3ccccc3o2)c1	–	–	–	–	–	–
CCOc1ccccc1CN1CCN(Cc2c[nH]c3ccccc23)CC1CCO (stereo not drawn)	–	–	16.4µM	–	9.2µM	–
C=CCC[C@@H](Cc1ccc(F)cc1)C(=O)OC[C@@H](NC(=O)[C@H](CC=C)CC(=O)N(CCO)Cc1ccccc1)c1ccccc1	-60	–	?	?	?	?
Cc1ccc(C(=O)N2CCN(c3cc4c(cc3[N+](=O)[O-])n(C)c(=O)n4C)CC2)cc1	–	–	?	–	?	–
COc1cc2ccccc2cc1C(=O)Nc1nnc(C2CCCCC2)s1	·	–	·	·	·	·
Cc1ccc(C(=O)N/C(=C/c2ccc(-c3cccc([N+](=O)[O-])c3)o2)C(=O)NC(C)(C)C)cc1	–	–	13µM	–	?	–
CCCCNC(=O)C[C@@H]1C[C@@]2(C(=O)OCC)CCC=C2N(Cc2ccccc2)C1=O	–	–	–	–	–	–
Cc1cc(N(C)C)c(C)cc1/C=C/c1ccnc2ccccc12	·	·	0.56µM	·	0.79µM	·
Cn1cc(C(=O)CCl)c2ccccc21	-100	–	4.6µM	?	2.3µM	?
CC(C)(C)c1ccc(OCc2ccc(C(=O)N3CCOCC3)o2)cc1	–	–	26µM	?	?	?
COc1cccc2sc(N(Cc3cccnc3)C(=O)c3ccco3)nc12	·	–	?	·	16µM	·
Cc1cccc(NS(=O)(=O)c2ccc3nc(-c4ccccc4)[nH]c3c2)c1C	–	–	16µM	?	16µM	–
O=C(Cc1ccc([N+](=O)[O-])cc1)NCCc1c[nH]c2ccccc12	·	–	·	·	·	·
O=C(NC(=S)Nc1cc(-c2nc3ccccc3[nH]2)ccc1Cl)c1ccc2c(c1)OCO2	–	?	3.7µM	?	5.2µM	–
O=C(COC(=O)c1nc(Cl)c(Cl)c(Cl)c1Cl)c1ccc[nH]1	-103	–	?	–	?	–
CN(C)C[C@@H]1CN(c2ncccn2)C[C@H]1NC(=O)c1nn(C)c2ccccc12	·	–	·	·	·	·
CCc1ccc(CN2CCC(C(=O)Nc3ccc(Oc4cccnc4)cc3)CC2)o1	·	–	·	·	·	·
Cc1noc(C)c1S(=O)(=O)N1CC(N(Cc2cccnc2)CC(C)C)C1	·	–	·	·	·	·
SMILES	IL-1B inflam inh	12-LOX inh	DT40 TDP1 no CPT	HT1080 IDH1KD tx	DT40 TDP1 CPT	HT1080-NT tox
COC(=O)CSc1nnc(-c2sc3ccccc3c2Cl)o1	–	–	–	–	–	–
O=C(Cn1cccc1-c1nc(-c2ccccc2)no1)N1CCN(c2ccccc2F)CC1	·	–	·	·	·	·
Cc1cccc(C)c1N1CCN(C(c2ccnc3ccccc23)c2nnnn2-c2ccc3c(c2)OCCO3)CC1 (stereo not drawn)	?	?	15µM	?	18µM	?
Cc1cc2oc(C(=O)N(Cc3ccc(C(C)C)cc3)C3CCS(=O)(=O)C3)cc(=O)c2cc1Cl (stereo not drawn)	·	–	·	·	·	·
Cc1c(C(=O)NCc2ccccc2Cl)sc2ncnc(N(C)C3CCCCC3)c12	·	–	18µM	·	?	·
Cc1cccc(-c2noc(-c3ccc(N4CCCC4)c([N+](=O)[O-])c3)n2)c1	·	–	?	·	–	·
COc1ccc(Nc2nc(Nc3ccc(C)c(C)c3)nc3nccnc23)cc1	·	–	·	·	·	·
COc1cc2nc(Nc3ccc(C)c(C)c3)nc(N)c2cc1OC	-98	?	15µM	?	23µM	?
CC(=O)N1CCc2cc(S(=O)(=O)C(C)CC(=O)Nc3ccc(OC(F)(F)F)cc3)ccc21 (stereo not drawn)	–	–	?	–	21µM	–
CC(C)NC(=O)N[C@H]1C[C@@H](c2nc(-c3ccncc3)no2)N(C)C1	·	–	·	·	·	·
CCOC(=O)C(=Cc1ccc(N(C)C)cc1)C(=O)c1ccccc1	-75	–	?	?	16µM	?
OC(CNC1CCCc2ccccc21)COc1ccc2ccccc2c1 (stereo not drawn)	–	?	21µM	–	?	–
COc1cc(NC(=S)NC(=O)c2cc(C)cc(C)c2)ccc1NC(=O)c1cccs1	–	?	?	–	?	–
COc1ccc(-c2[nH]c(-c3ccc(F)cc3)nc2SCC(=O)Nc2ccc(OC)c(OC)c2)cc1	·	–	?	·	16µM	·
O=C(NCc1ccco1)c1ccc(C(=O)NCc2ccco2)s1	–	–	26µM	–	?	–
COc1cc(C2CC(=O)Nc3c(-c4ccc(Cl)cc4)nsc32)cc2c1OCO2 (stereo not drawn)	·	–	·	·	·	·
CN1CCCN(C(=O)C2CCCC2)c2ccccc21	·	–	·	·	·	·
C[C@@H](OC(=O)c1[nH]cnc1C(=O)NCc1ccc(CNC(=O)OC(C)(C)C)cc1)c1ccccc1	–	?	16µM	?	21µM	?
O=C(Nc1ccc(F)cc1)c1cccc(N2C(=O)C3C4C=CC(C5CC45)C3C2=O)c1 (stereo not drawn)	-74.8	–	?	–	16.4µM	–
Cc1cc(C(=O)OC(C(=O)Nc2ccc(C)c(Cl)c2)c2ccccc2)c(C)o1 (stereo not drawn)	–	–	29.1µM	–	23.1µM	–
Cc1ccccc1NS(=O)(=O)c1cc(C(=O)Nc2cccc([N+](=O)[O-])c2)ccc1C	?	–	?	21µM	?	?
COc1ccc(S(=O)(=O)NCc2ccccn2)cc1C	–	–	–	–	–	–
C[C@@H](CN=[N+]=[N-])CN1CC[C@H](C(C)(C)C)CCC1=O	–	–	12.6µM!	–	11.2µM!	–
CCc1ccc(C2=CC(c3c(F)cccc3Cl)n3c(nc4ccccc43)N2)cc1 (stereo not drawn)	·	–	7.31µM	·	18.4µM	·
COCC(C)N(C)C(=O)c1ccc2c(c1)NC(=O)CS2 (stereo not drawn)	·	–	·	·	·	·
CCc1cccc(NC(=O)C2CCCN2S(=O)(=O)c2ccc3c(c2)n(C)c(=O)c(=O)n3C)c1 (stereo not drawn)	–	–	–	–	–	–
CN1CC(=O)N(c2ccc([N+](=O)[O-])cc2)Cc2c1ncnc2N1CCC(N2CCOCC2)CC1	·	–	·	·	·	·

Assay outcomes as filed in PubChem BioAssay.
